Screening data deposited in PubChem by Broad Institute.
Hits are enriched below; roughly 7.7% of the tested compounds scored in any of these assays.
Shh pathway inh – Hedgehog pathway signaling inhibitors, primary screen, luminescence, Shh-LIGHT2 cells, Gli-luciferase; inhibition, % (concentration not given with the values); actives 2.1% (n = 22,000); Shh-LIGHT2 Gli-luciferase reporter, 30 h;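 active = mean inhibition across valid replicates above about 65%, limit read from the data; inconclusive = mean under the limit, yet half or more replicates past it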;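 note: pathway switched on by Shh-conditioned medium diluted 1 in 25 in low serum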
NOMO-1 viab – NOMO-1 AML cell viability reduction, primary screen, STK33 inhibitor project, CellTiter-Glo luminescence. NOMO-1 AML viability, 72 h. inhibition, % (test concentration not listed). actives 7.5% (n = 37,000). AID 2330, 2010; in the data active = inhibition above about 80%; inconclusive = no clear call, values can overlap the other calls
PD-1 reverse act – activators reversing PD-1 mediated T-cell inhibition, primary screen, luminescence, primary human CD4 T cells, PD-L1 beads; AID 2316, 2010; CellTiter-Glo 96 h; activation, % (concentration not given with the values); 29,000 tested, under 10 active; call rule not given here
A number is an active result; – = inactive; ? = inconclusive; · = no result given.

SMILES | Shh pathway inh | NOMO-1 viab | PD-1 reverse act
O=C(CSC1=NC(=O)C(c2ccccc2)C(=O)N1)NC1CCCCC1 (configuration not stated) | – | – | –
Cc1cccc(N(CC(=O)O)S(C)(=O)=O)c1C | · | – | ·
C[C@H]1CN([C@@H](C)CO)C(=O)c2cccc(NC(=O)CCCCCC(=O)Nc3ccccc3N)c2O[C@@H]1CN(C)S(=O)(=O)c1ccccc1 | · | – | –
C[C@@H]1CN([C@@H](C)CO)C(=O)c2cccc(NC(=O)CCCCCC(=O)Nc3ccccc3N)c2O[C@@H]1CN(C)S(=O)(=O)c1ccccc1 | · | 104.3 | –
COc1ccc(S(=O)(=O)N(C)C[C@H]2Oc3c(NC(=O)CCCCCC(=O)Nc4ccccc4N)cccc3C(=O)N([C@H](C)CO)C[C@@H]2C)cc1 | · | – | –
Cc1ccc2c(C)c(C(=O)Nc3sc4c(c3C(=O)NCC3CCCO3)CCC4)oc2c1 (configuration not stated) | · | – | ·
N#C/C(=C\c1ccc(O)c(O)c1)C(=O)Nc1ccccc1 | – | ? | –
C[C@H]1CN([C@@H](C)CO)C(=O)c2cccc(NC(=O)CCCCCC(=O)Nc3ccccc3N)c2O[C@@H]1CN(C)S(=O)(=O)c1ccc(Cl)cc1 | · | 102.9 | –
COC(=O)C1=C(N)C(C(=O)OC)=c2s/c(=C/c3ccccc3)c(=O)n2C1c1ccccc1 (configuration not stated) | – | – | –
COc1ccc(NC(=O)Nc2cccc3c2O[C@@H](CN(C)Cc2ccccc2)[C@H](C)CN([C@H](C)CO)C3=O)cc1 | – | 117.0 | –
COc1ccc(C(C)C)cc1S(=O)(=O)n1nnc2ccccc21 | · | – | –
CC(=C/C(=O)O)/C=C/c1ccccc1 | · | – | –
CCC(=O)c1cn(CC(=O)Nc2cccc(C(F)(F)F)c2)c2ccccc12 | · | – | ·
CCCOc1ccc(-c2nc(SCC(N)=O)n[nH]2)cc1 | · | – | ·
O=C(Nc1ccccc1)C(F)(F)F | – | – | –
O=C(CSc1nc2ccccc2[nH]1)Nc1cccc(Cl)c1 | · | – | –
C/C=C(/C)C(=O)O[C@@H](C)[C@@](C)(O)C(=O)O[C@H](C)[C@@H](OC(=O)/C(C)=C\C)c1cc(OC)c2c(c1)OCO2 | 89.3 | 118.9 | –
O=C(Cc1ccccc1)c1ccccc1C(=O)NCc1ccc(F)cc1 | ? | – | –
C=C1C(=O)O[C@H]2C[C@@H](C)[C@@H]3CCC(=O)[C@@]3(C)C[C@H]12 | – | 117 | –
COc1ccc(N2C(=O)N(c3ccc(F)cc3)C(=O)C2CC(=O)Nc2ccc(F)cc2)cc1 (configuration not stated) | · | – | ·
Cc1ccc(-c2csc3ncnc(SCC(=O)Nc4ccc(S(N)(=O)=O)cc4)c23)cc1 | · | – | –
Cc1ccc(S(=O)(=O)N[C@@H](Cc2ccccc2)C(=O)CCl)cc1 | 95.4 | 120.1 | ·
COc1cccc(C=C2C(=O)c3ccccc3C2=O)c1OC(C)C | – | 104 | –
C=C(C)[C@@H]1CC[C@]2(C(=O)O)CC[C@]3(C)[C@H](CCC4[C@]5(C)C(CC[C@]43C)[C@@](C)(CO)[C@@H](O)[C@@H]5C(=O)O)C12 (some centres not stated) | – | – | –
C=CCSc1c2c(c(C#N)c3nc4ccccc4n13)CCC2 | – | – | –
SMILES | Shh pathway inh | NOMO-1 viab | PD-1 reverse act
Cn1c(SCC(=O)Nc2ccc(Oc3ccccc3)cc2)nnc1-c1ccccn1 | · | – | –
COC(=O)COc1cccc(NC(=O)c2cccs2)c1 | · | 137.2 | –
Cc1ccc(S(=O)(=O)NC(C(=O)Oc2cc3oc(=O)cc(-c4ccccc4)c3cc2Cl)C(C)C)cc1 (configuration not stated) | · | – | ·
Cc1ccc(C(C)C)cc1OCC(O)Cn1c(C)nc2ccccc21 (configuration not stated) | · | 105 | –
COc1cccc(NC(=O)CNC(=O)c2cccs2)c1 | · | – | –
CCOC(=O)C(C)Oc1ccc2c(-c3ccccc3)cc(=O)oc2c1 (configuration not stated) | – | 109 | –
C[C@@H]1O[C@@H](O[C@H]2[C@H](O[C@H]3CC[C@@]4(C)C(CC[C@]5(C)C4CC=C4C6CC(C)(C)CC[C@]6(C(=O)O)CC[C@]45C)[C@]3(C)CO)OC[C@H](O)[C@@H]2O)[C@H](O)[C@H](O)[C@H]1O (some centres not stated) | 74 | 119 | –
COc1ccc(S(=O)(=O)N(C)CC(=O)Nc2cc([N+](=O)[O-])ccc2C)cc1C | · | – | ·
C[C@@H]1CN([C@H](C)CO)C(=O)c2cccc(NC(=O)c3ccc(-c4nccs4)cc3)c2O[C@H]1CN(C)Cc1ccc(C(=O)Nc2ccccc2N)cc1 | · | 128.1 | –
CC(C)C12CC1C(C)(O[C@@H]1O[C@H](CO)[C@@H](O)[C@H](O)[C@H]1O)CC2=O (some centres not stated) | – | · | ·
CC1=C(CC/C(C)=C/C(=O)O)[C@@]2(C)CCCC(C)(C)C2CC1 (some centres not stated) | – | – | –
Cc1cc(Nc2ccccc2NC(=O)c2ccc([N+](=O)[O-])cc2)n(-c2ccccc2)n1 | · | – | ·
CC(C)(C)c1ccc(-c2nnc(SCC(=O)Nc3ccccc3)n2-c2ccccc2)cc1 | · | 112.6 | –
S=C(CC(=S)N1CCOCC1)N1CCOCC1 | – | 86 | –
C[C@H](CO)N1C[C@H](C)[C@H](CN(C)CC2CCCCC2)Oc2c(NC(=O)c3nc4ccccc4s3)cccc2C1=O | – | ? | –
C[C@@H]1CN([C@@H](C)CO)C(=O)c2cccc(NC(=O)Nc3ccc4c(c3)OCO4)c2O[C@H]1CN(C)CC1CCCCC1 | – | 83 | ·
COC(=O)COc1cccc(NC(=O)c2ccc(NC(=O)c3ccco3)cc2)c1 | · | 109.8 | –
Cc1ccc(S(=O)(=O)Nc2ccc3c(c2)C(=O)N([C@H](C)CO)C[C@H](C)[C@@H](CN(C)S(=O)(=O)c2ccc(C)cc2)OCCCC[C@@H](C)O3)cc1 | – | – | ·
CC(=O)Nc1cccc(Oc2ccc3c(c2)C(=O)N(c2ccc(Oc4ccc(C)c(C)c4)cc2)C3=O)c1 | · | – | –
COc1ccc(S(=O)(=O)N(C)CC(=O)Nc2ccccc2Br)cc1C | · | – | –
CC1(C)CC[C@]2(C(=O)O[C@@H]3O[C@H](CO)[C@@H](O)[C@H](O)[C@H]3O)CC[C@]3(C)C(=CCC4[C@@]5(C)CC[C@H](O[C@@H]6O[C@H](CO)[C@@H](O)[C@H](O)[C@H]6O)[C@@](C)(CO)C5CC[C@]43C)[C@@H]2C1 (some centres not stated) | – | – | –
Cc1c(Cc2ccccc2)c(=O)oc2cc(OC(C)C)ccc12 | – | – | –
C[C@H]1CN([C@@H](C)CO)C(=O)c2cccc(NC(=O)c3ccc(-c4nccs4)cc3)c2O[C@H]1CN(C)Cc1ccccc1 | – | – | ·
C[C@H](CO)N1C[C@H](C)[C@H](CN(C)Cc2ccccc2)Oc2c(NC(=O)Nc3ccc4c(c3)OCO4)cccc2C1=O | – | 84 | –
CCn1c(SCC(=O)Nc2cc(C(F)(F)F)ccc2Cl)nnc1-c1ccccc1F | · | – | –
COC(=O)CNC(=O)c1cn(-c2ccccc2)nc1-c1cc2ccccc2oc1=O | · | 111 | ·
C=C(C)[C@@H]1CC[C@]2(C(=O)O)CC[C@]3(C)[C@H](CCC4[C@@]5(C)CCC(=O)C(C)(C)C5C(O)C[C@]43C)C12 (some centres not stated) | – | 104.2 | –
CCCCCC(O)CC(O)CCc1ccc(O)c(OC)c1 (configuration not stated) | – | · | ·
C[C@@H]1CCCCO[C@@H](CN(C)S(=O)(=O)c2ccc(Cl)cc2)[C@@H](C)CN([C@H](C)CO)C(=O)c2cc(NS(=O)(=O)c3cccs3)ccc2O1 | – | – | –
O=C(NCCCN1CCCC1=O)c1cc(-c2cccnc2)nc2ccc(Br)cc12 | · | – | ·
